The assay is described as follows: sensitizers of A549 cells to miR-34 induction, primary screen, imaging, A549 dox-inducible miR-34, nuclei and caspase counts (AID 1347080). Note: test concentration not given here. The following applies: A549 miR-34 inducible, Hoechst nuclei count, 48 h; measured here: total cells with miR-34 induction; stronger effect = lower value.
Regarding `CCCCC[C@H](O)/C=C/[C@H]1C(=O)C[C@H](O)[C@@H]1C/C=C\CCCC(=O)OC`, the cell count was found to be 5010.
Next, `C#C[C@]1(O)CC[C@H]2[C@@H]3CCC4=CC(=O)CCC4[C@H]3CC[C@@]21CC` (stereo not given in full): 6080; `COC(=O)CCCCCC[C@@H]1[C@@H](CCC(O)C#Cc2ccccc2F)[C@H](O)C[C@@H]1O` (stereo not given in full): 5830; `CC(Sc1nc2ccccc2[nH]1)C(=O)N/N=C/c1cc(Br)ccc1O` (stereo not given): 6060.
Next, `CC(C)=CCC/C(C)=C/CC/C(C)=C/CC[C@]1(C)CCc2c(C)c(O)c(C)c(C)c2O1`: 5490; `Cc1c(C(=O)c2ccccc2)c(N)c(-c2ccccc2)n1Cc1ccc(Cl)cc1`: 5890.
As to `CCCCCCCCCCCCCCCCC/C=C/C(=O)O`, the cell count was found to be 5370.
Next, `CCCCC(C)(C)[C@H](O)/C=C/[C@@H]1[C@@H](C/C=C\CCCC(=O)O)[C@H](O)C[C@H]1O`: 5660; `CCCCCCC[C@H](O)/C=C/[C@H]1[C@H](O)CC(=O)[C@@H]1C/C=C\CCCC(=O)O`: 5790; `CCCCC/C=C\C/C=C\C/C=C\C/C=C\CCCC(=O)OCC`: 5170.
Consider `CCCCC/C=C\C/C=C\C/C=C\C/C=C\CCCC(=O)OCc1ccsc1`, for which the cell count was 6270.
For the compound `CC/C=C\C/C=C\C/C=C\C/C=C\CCCCC(=O)O`, the cell count is 5720.
For the compound `OC1C[C@@H]2[C@@H](CC[C@@H](O)CCc3ccccc3)[C@H](O)C[C@@H]2O1` (stereo not given in full), the cell count is 6130.
On to `C[C@H](CCCO)[C@H]1CC[C@H]2[C@@H]3[C@H](O)C[C@H]4C[C@H](O)CC[C@]4(C)[C@H]3C[C@H](O)[C@]12C`, for which the cell count was found to be 5800.
With `CCCCCCCCCCCCCCCCOC[C@H](COP(=O)([O-])OCC[N+](C)(C)C)OC(=O)CCCCCCCC(=O)O` the figure was 4600.

For the origin of these results see PubChem BioAssay.
